In all, about 4,000 compounds went through this assay and about 350 (8.8%) were called active.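 Rule for the calls: active = calcium fluorescence ratio at least three times the spread of buffer wells, meaning a non-specific response in parental cells; inactive = the rest.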 The list is a sample of the results.
assay: calcium response in parental HEK293 cells, primary screen, counter-screen for MrgX1 agonist project, cell-based, Fluo-4 calcium flux, duplicate, agonist mode (AID 624115); conditions: parental HEK293, Fluo-4 calcium fluorescence (FDSS), at 10 µM; active compounds read high

SMILES | fluorescence ratio F(max-min)/F0
COCc1nnc(NC(=O)c2ccc3c(c2)OCO3)s1 | inactive
Cc1ccc(Nc2nc(-c3ccc(O)cc3O)cs2)nc1 | inactive
Cc1ccc(OC(=O)c2cc3ccccc3o2)cc1 | inactive
Clc1ccc(-c2nc3ccccn3c2CN2CCSCC2)cc1 | inactive
CN(CC(=O)Nc1ccccc1Cl)C(=O)COc1cccc2c1OC(C)(C)C2 | inactive
Cc1c(C(=O)N2CCCc3ccccc32)sc2nc(-c3ccccc3)cn12 | inactive
O=C(Cc1ccccn1)c1ccc(O)cc1O | inactive
O=C(Nc1ccccc1N1CCCCC1)c1ccc2nccnc2c1 | inactive
CC(=O)N(C1=C(Cl)C(=O)c2ccccc2C1=O)c1ccc(C(=O)O)cc1 | inactive
C=CCNC(=O)c1csc(-c2ccccc2)n1 | inactive
CCOc1cc(-c2conc2N)cc(OCC)c1OCC | inactive
CCN(c1cccc(C)c1)S(=O)(=O)c1ccc(-c2coc(C)n2)cc1 | inactive
COCC(C)NC(=O)c1ccc(Cl)c(Cl)c1 (stereo not given) | inactive
Cc1ccc(-c2nn(C(C)(C)C)c3ncnc(N)c23)cc1 | inactive
Cc1onc(-c2ccccc2)c1C(=O)NNC(=S)NC(=O)c1ccc(F)cc1 | 123 (active)
CC1(C)CC2CC(C)(CN2c2ncnc3ccc(Br)cc23)C1 (stereo not given) | inactive
CC(C)CC(=O)NC(=S)NNC(=O)c1cccc([N+](=O)[O-])c1 | 53 (active)
Cc1nc2ccccc2cc1OCc1ccc(F)cc1 | 45.3 (active)
CCOc1ccc(NC(=O)CCNC(=O)c2ccc(Br)cc2)cc1 | inactive
Cc1ccnc(NC(=O)C(C)N2C(=O)c3ccccc3C2=O)c1 (stereo not given) | inactive
COc1cccc(CNC(=O)C2CCN(S(=O)(=O)c3cccc4cccnc34)CC2)c1 | inactive
COc1cccc(CCNC(=O)COc2cccc3c2OC(C)(C)C3)c1 | inactive

SMILES | fluorescence ratio F(max-min)/F0
CCOC(=O)CNC(=O)CSc1nc2cccnc2n1CC | inactive
CCOc1ccc2nc(/N=C/c3nc(-c4ccccc4)oc3O)sc2c1 | 114 (active)
CCC(C)c1ccccc1N1CC(C(=O)N2CCN(S(=O)(=O)c3ccc(F)cc3)CC2)CC1=O (stereo not given) | inactive
Nc1cc(OC(=O)c2ccccc2Br)nn1S(=O)(=O)c1ccccc1 | inactive
O=C(Nc1ccc(Br)cc1F)C1CC(=O)N(C2CCCCC2)C1 (stereo not given) | inactive
CCc1ccc(N(CC(=O)Nc2sc3c(c2C(=O)OC)CCCC3)S(C)(=O)=O)cc1 | inactive
Cc1nn(-c2ccccc2)c2c1C(c1ccc(F)cc1)C(C#N)=C(N)O2 (stereo not given) | inactive
O=C1CCCc2c1nc(-c1cccc(Cl)c1)n2O | inactive
Cc1ccc(N/C(N)=N/c2nc(C(F)(F)F)cc(C(F)(F)F)n2)cc1 | inactive
CC(C)OCCCNc1ncnc2c1[nH]c1ccc(F)cc12 | inactive
O=C(Nc1ccc(Cl)cc1)Nc1ccc(Oc2cccnc2)nc1 | inactive
O=C(Nc1ccccc1)c1nnsc1S(=O)(=O)c1ccc(Cl)cc1 | inactive
CCC(C)Sc1nc(C)nc2c1c(=O)n(C)c(=O)n2C (stereo not given) | inactive
O=C(CCN1CCc2ccccc2C(O)(c2ccccc2)C1)c1ccc2c(c1)OCCO2 (stereo not given) | inactive
Cc1ccc(S(=O)(=O)N(C)c2nc3ccccc3n3c(C(C)C)nnc23)cc1 | inactive
COc1ccc(-n2c(SCC(=O)NCc3ccco3)nnc2-c2c[nH]c3ccccc23)cc1 | inactive
COc1ccc(C(=O)NC(=S)NNC(=O)c2c(-c3ccccc3)noc2C)cc1 | 108 (active)
COC(=O)c1c(NC(=O)c2c(Cl)cnn2C)sc(C)c1C | inactive
Nc1ccc(Oc2ccc(Cl)cc2)cc1 | inactive
COc1cccc(-c2cnc(OC(C)(C)C)nc2OC(C)(C)C)c1 | inactive
Cc1ccc(NC2(C#N)C(=O)Nc3ccccc32)cc1 (stereo not given) | inactive
O=C1Cc2ccccc2Sc2ccc(Cl)cc21 | inactive

SMILES | fluorescence ratio F(max-min)/F0
CCOC(=O)Nc1ccc2c(c1)N(C(=O)CCN1CCN(CCO)CC1)c1ccccc1CC2 | inactive
O=C(NC1CCCCC1)C1c2ccccc2C(=O)N1Cc1ccco1 (stereo not given) | inactive
FC(F)Oc1ccc(NC(=S)NCc2ccco2)cc1Cl | inactive
CC(=O)N(C)c1ccc(NC(=O)C(F)(F)F)cc1 | inactive
COc1ccc(S(=O)(=O)N2CCN(C(=O)NC3CCCCC3)CC2)cc1 | inactive
O=C(Nc1cccc(Cl)c1)c1cncn1-c1ccc(F)cc1 | inactive
COc1ccc(C(=O)NNC(=S)NC(=O)c2ccccc2)cc1 | 130 (active)
O=C(CN1CCN(c2ccccn2)CC1)NC1CCCCC1 | inactive
O=C1C(=O)N(CC2COc3ccccc3O2)c2ccccc21 (stereo not given) | 64.3 (active)
Cc1ccc(-n2cnc3ncnc(-c4ccccc4)c32)cc1 | inactive
Cc1ccnc(-n2sc3ccccc3c2=O)n1 | inactive
CN1/C(=C\C=C2\N=C(c3ccc(F)cc3)OC2=O)C(C)(C)c2ccccc21 | inactive
COc1ccc(C(=O)CSc2n[nH]c(N)n2)cc1 | inactive
Cc1ccc(CS(=O)(=O)c2ncc(Cl)c(C(=O)Nc3nnc(C)s3)n2)cc1 | inactive
CCOc1ccc(C2=CC(c3ccccc3)n3ncnc3N2)cc1 (stereo not given) | inactive
CCCc1[nH]nc2c1C(c1ccc(Br)s1)C(C#N)=C(N)O2 (stereo not given) | inactive
CC(=O)OC(C)C[N+](C)(C)C (stereo not given) | 98.8 (active)
CCCCC(=O)NNC(=S)NC(=O)C(c1ccccc1)c1ccccc1 | inactive
Cc1ccc(C(C(=O)NC2CCCCC2)N(C(=O)c2csnn2)C2CC2)o1 (stereo not given) | inactive
COc1cc(C)c(C)cc1S(=O)(=O)N1CCCc2ccccc21 | inactive
CCCc1cc(=S)n2c([nH]c3ccccc32)c1C#N | 71.7 (active)
COCCNC(=O)C1CCN(S(=O)(=O)c2ccc3c(c2)OCCO3)CC1 | inactive

SMILES | fluorescence ratio F(max-min)/F0
COc1ccc(Nc2nc(-c3cccnc3)nc3ccccc23)cn1 | inactive
CCOC1CCCCC1NS(=O)(=O)c1ccc(Cl)cc1 (stereo not given) | inactive
O=C(CSc1ncccn1)NC(=O)NCc1ccccc1 | inactive
O=c1cc(CSc2ccccn2)nc(N2CCN(c3ccccc3)CC2)[nH]1 | inactive
COc1ccc(Cc2nc(-c3ccccn3)no2)cc1OC | inactive
Cc1ccc2c(C)c(C(=O)N(C)CCC3CCCCO3)oc2c1C (stereo not given) | inactive
O=c1c2cc(Br)ccc2nc(-c2cccc(Cl)c2)n1O | 90.3 (active)
OCc1ccc(OCCCOc2cccc3cccnc23)cc1 | inactive
COc1cc(C(F)(F)F)nc2c(Br)c(C(C)(C)C)nn12 | inactive
CC(C)(C)n1c(=O)[nH]c2c(c1=O)CCC2 | inactive
CC(C)CC(=O)N/C(N)=N/c1nc2ccccc2s1 | inactive
Fc1cccc(Cl)c1COc1ccc(-c2nnco2)cc1 | inactive
Cc1ccc2cc(/C=N/Nc3ccc(C(=O)O)cc3)c(Cl)nc2c1 | inactive
COc1ccc(C(=O)Nc2c(N)nc(SCC(=O)N3CCC(C)CC3)[nH]c2=O)cc1OC | inactive
CCCc1nc2c(c(=O)c3ccccc3n2C)c(=O)n1C1CCCCCC1 | inactive
O=C(Nc1nc2c(F)cc(F)cc2s1)C1COc2ccccc2O1 (stereo not given) | inactive
Cc1nonc1C1CCCN1Cc1nc(-c2ccc(F)cc2F)oc1C (stereo not given) | inactive
CCc1cc(=O)oc2cc(C)cc(OCC(=O)N3CCC[C@@H]3C(=O)O)c12 | inactive
COc1cc(CCC(=O)Nc2ccncc2Cl)cc(OC)c1OC | inactive
O=C(c1ccc(O)cc1)c1ccc(C(=O)O)c(C(=O)O)c1 | inactive
O=S(=O)(c1ccc2ccccc2c1)N1CCN(S(=O)(=O)N2CCOCC2)CC1 | inactive
O=C(Cc1nc2ccccc2[nH]c1=O)c1ccc(Cl)cc1 | inactive

SMILES | fluorescence ratio F(max-min)/F0
Cc1cc(C)cc(NC(=S)NCCc2c[nH]c3ccccc23)c1 | inactive
c1ccc(-c2[nH]ncc2-c2nc3ccccc3[nH]2)cc1 | inactive
O=C(Nc1ccccc1Cl)N1CCN(c2ccc3nncn3n2)CC1 | inactive
COc1ccc([N+](=O)[O-])cc1NC(=O)COC(=O)/C=C/c1ccco1 | inactive
CCCCOC(=O)CNc1nnc(SCC(=O)OCC)[nH]c1=O | inactive
CCN(CC)CC(=O)Nc1nn(-c2ccccc2)nc1C(N)=O | inactive
Cc1cc2oc3ccc(NCCC4CCCN4C)cc3c(=O)c2cc1C (stereo not given) | 95.1 (active)
O=C(CSc1c2c(nc3ccc(Cl)cc13)CCCC2)NCc1ccco1 | inactive
O=C1C(Cc2ccc(O)cc2)NC(=S)N1Cc1ccccc1 (stereo not given) | inactive
COc1cc(C2/C(=C(\O)c3ccc4c(c3)CC(C)O4)C(=O)C(=O)N2Cc2ccco2)ccc1O (stereo not given) | inactive
O=C(COc1ccc(Cl)cc1)NC(=S)Nc1ccccc1N1CCOCC1 | inactive
O=C(CSc1nncn1-c1cccnc1)N1CCOCC1 | inactive
COc1ccc(NC(=O)c2cc(-c3ccc(C)o3)nc3ccccc23)cc1 | inactive
Cc1nc(N2CCN(c3ccccn3)CC2)c2c(C)c(C(=O)Nc3ccc(F)c(Cl)c3)sc2n1 | inactive
N=C(N)SCc1cccc2ccccc12 | inactive
COc1ccc2c(c1)OC(O)(C(F)(F)C(F)F)CC2=O (stereo not given) | 87.4 (active)
CCOC(=O)N1CCN(C(=O)COCc2cc(-c3ccc4c(c3)OCO4)on2)CC1 | inactive
O=C1CCCN1CCCNC(=S)Nc1ccc(F)c(Cl)c1 | inactive
COc1ccc(-c2cc(C(F)(F)F)nc(S(C)(=O)=O)n2)cc1OC | inactive
O=C(CN1CCN(c2ccc(Cl)cc2)CC1)N1CCCC1 | inactive
O=C(CC(O)(C(F)(F)F)C(F)(F)F)Nc1ccc(Cl)c(Cl)c1 | 45.3 (active)
CCOc1ccc(NC(=O)N2CC=C(n3c(=O)[nH]c4ccccc43)CC2)cc1 | inactive
